Values joined by “and” are separate entries in the source; they are usually repeats but may differ in a detail not shown here. Identical values can stand only once. Records with an inconclusive call do not appear. The source holds several records for some structures; these can differ, active in one and inactive in another. Active and inactive are the calls of the source. Unless noted, the call rests on the fitted dose curve; in most records, active means well fitted curve in the direction sought with a large enough effect in the repeat runs; inconclusive means weak or mixed curves; inactive means no such curve, though single readings can be large; an effect the other way counts as inactive or inconclusive.
Key:
[1] = qHTS assay to identify small molecule antagonists of the peroxisome proliferator-activated receptor delta (PPARd) signaling pathway - cell viability counter screen (AID 743213); further: nearly all actives have a fitted effect of over 50% in size; further: potency means the concentration at half of the fitted maximal effect
How it was run: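 Viability counter-screen, qHTS format: PPARd-bla HEK293H, L165041 300 nM final, 17 h compound exposure at 37 C, CellTiter-Glo luminescence after 30 min RT.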

[2] = qHTS assay to identify small molecule agonists of the farnesoid-X-receptor (FXR) signaling pathway - cell viability counter screen (AID 743218); further: nearly all actives have a fitted effect of over 45% in size; further: potency means the concentration at half of the fitted maximal effect
How it was run: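 After 16 h at 37 C with test compounds, FXR-bla HEK 293T cells were given LiveBLAzer B/G substrate for 2 h at RT and then CellTiter-Glo; luminescence was taken after 30 min.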

[3] = molecular target: Peroxisome proliferator-activated receptor delta (Homo sapiens) (UniProt Q03181); experiment: qHTS assay to identify small molecule antagonists of the peroxisome proliferator-activated receptor delta (PPARd) signaling pathway (AID 743215; active means well fitted inhibition curve with a large enough effect in the signal ratio in the repeat runs, not every such curve was filed as active; the % refers to the signal ratio;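 further: cells stimulated with agonist L165041 at 300 nM final during compound exposure; series mostly up to about 62 µM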)
Chain of Peroxisome proliferator-activated receptor delta (Homo sapiens) (Q03181 whole entry, looked up): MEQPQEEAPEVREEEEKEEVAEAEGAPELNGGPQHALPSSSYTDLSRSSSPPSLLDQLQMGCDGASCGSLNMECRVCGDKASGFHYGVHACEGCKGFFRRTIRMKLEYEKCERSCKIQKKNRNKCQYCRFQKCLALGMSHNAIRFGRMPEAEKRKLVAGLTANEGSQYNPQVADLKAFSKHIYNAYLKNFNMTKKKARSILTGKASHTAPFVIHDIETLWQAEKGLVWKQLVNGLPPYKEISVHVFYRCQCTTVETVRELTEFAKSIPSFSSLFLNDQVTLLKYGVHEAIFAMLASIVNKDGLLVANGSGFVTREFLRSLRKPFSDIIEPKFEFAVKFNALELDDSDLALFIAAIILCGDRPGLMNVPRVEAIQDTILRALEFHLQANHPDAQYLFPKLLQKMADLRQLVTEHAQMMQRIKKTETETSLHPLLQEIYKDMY
How it was run: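 With L165041 present at 300 nM final, compounds were incubated 17 h at 37 C on PPARd UAS-bla HEK293H cells. A FRET-based beta-lactamase substrate was then applied for 2 h at room temperature and fluorescence intensity recorded.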

[4] = molecular target: Bile acid receptor (Homo sapiens) (UniProt Q96RI1); experiment: qHTS assay to identify small molecule antagonists of the farnesoid-X-receptor (FXR) signaling pathway (AID 743217; active means well fitted inhibition curve with a large enough effect in the signal ratio in the repeat runs, not every such curve was filed as active; the % refers to the signal ratio; further: potency means the concentration at half of the fitted maximal effect)
Chain of Bile acid receptor (Homo sapiens) (Q96RI1 whole entry, looked up): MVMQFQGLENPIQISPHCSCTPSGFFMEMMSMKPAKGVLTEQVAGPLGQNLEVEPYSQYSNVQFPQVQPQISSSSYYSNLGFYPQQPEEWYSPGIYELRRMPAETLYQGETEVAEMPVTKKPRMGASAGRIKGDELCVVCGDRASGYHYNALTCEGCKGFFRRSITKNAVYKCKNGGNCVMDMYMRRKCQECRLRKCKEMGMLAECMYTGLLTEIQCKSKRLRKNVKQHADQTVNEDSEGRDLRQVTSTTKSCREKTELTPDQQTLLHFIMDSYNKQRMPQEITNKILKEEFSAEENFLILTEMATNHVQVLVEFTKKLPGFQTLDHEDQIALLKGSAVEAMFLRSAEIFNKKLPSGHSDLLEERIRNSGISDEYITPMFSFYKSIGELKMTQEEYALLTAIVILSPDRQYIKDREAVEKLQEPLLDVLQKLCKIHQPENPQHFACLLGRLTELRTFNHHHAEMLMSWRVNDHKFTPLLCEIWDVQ
How it was run: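 In this cell-based antagonist screen, inhibition of CDCA-driven (50 uM final) UAS-beta-lactamase expression in HEK 293T cells was measured by FRET fluorescence following 16 h compound exposure at 37 °C.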

[5] = molecular target: Bile acid receptor (Homo sapiens) (UniProt Q96RI1); experiment: qHTS assay to identify small molecule agonists of the farnesoid-X-receptor (FXR) signaling pathway (AID 743220; active means well fitted activation curve with a large enough effect in the signal ratio in the repeat runs, not every such curve was filed as active; the % refers to the signal ratio; further: potency means the concentration at half of the fitted maximal effect)
How it was run: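 Beta-lactamase reporter under UAS control in GeneBLAzer FXR HEK 293T cells (5000/well) measured with LiveBLAzer FRET substrate after 2 h at room temperature. Compound exposure lasted 16 h at 37C.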

[6] = qHTS assay to identify small molecule antagonists of the farnesoid-X-receptor (FXR) signaling pathway - cell viability counter screen (AID 743221; active means well fitted cell-killing curve with a large enough effect in the repeat runs, not every such curve was filed as active; further: nearly all actives have a fitted effect of over 50% in size; further: potency means the concentration at half of the fitted maximal effect)
How it was run: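 Here viability was scored by luminescence after CellTiter-Glo addition to wells already read for beta-lactamase. Prior treatment: compound plus CDCA (50 uM final), 16 h, 37 C, HEK 293T FXR-bla cells.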

[7] = qHTS assay to identify small molecule agonists of the vitamin D receptor (VDR) signaling pathway - cell viability counter screen (AID 743224); further: nearly all actives have a fitted effect of over 50% in size; further: potency means the concentration at half of the fitted maximal effect
How it was run: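 Here cell health was gauged by luminescent ATP detection (CellTiter-Glo, 30 min RT) in VDR-bla cells that had been incubated with test compounds for 16 h at 37C and 5% CO2.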

[8] = molecular target: Vitamin D3 receptor (Homo sapiens) (UniProt P11473); experiment: qHTS assay to identify small molecule antagonists of the vitamin D receptor (VDR) signaling pathway (AID 743223; active means well fitted inhibition curve with a large enough effect in the signal ratio in the repeat runs, not every such curve was filed as active; the % refers to the signal ratio; further: potency means the concentration at half of the fitted maximal effect)
Chain of Vitamin D3 receptor (Homo sapiens) (P11473 whole entry, looked up): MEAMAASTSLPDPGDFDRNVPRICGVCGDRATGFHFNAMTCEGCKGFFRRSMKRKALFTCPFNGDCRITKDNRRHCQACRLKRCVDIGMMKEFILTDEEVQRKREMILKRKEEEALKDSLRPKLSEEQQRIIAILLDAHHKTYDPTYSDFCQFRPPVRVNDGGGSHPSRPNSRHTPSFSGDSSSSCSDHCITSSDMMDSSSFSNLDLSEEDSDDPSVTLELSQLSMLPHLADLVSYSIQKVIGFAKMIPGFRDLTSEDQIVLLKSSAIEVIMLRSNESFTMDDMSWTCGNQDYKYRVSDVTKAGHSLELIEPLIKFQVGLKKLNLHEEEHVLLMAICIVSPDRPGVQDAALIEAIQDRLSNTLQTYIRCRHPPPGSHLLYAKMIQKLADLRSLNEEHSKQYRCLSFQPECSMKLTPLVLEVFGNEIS
How it was run: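 Inhibition of agonist-driven VDR signalling is scored in VDR-bla cells: 3 nM final 1alpha,25-dihydroxyvitamin D3 plus compound, 16 h at 37C, then beta-lactamase detection by FRET substrate fluorescence after 2 h.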

[9] = molecular target: Vitamin D3 receptor (Homo sapiens) (UniProt P11473); experiment: qHTS assay to identify small molecule agonists of the vitamin D receptor (VDR) signaling pathway (AID 743222; calls by dose curve; further: potency means the concentration at half of the fitted maximal effect)
How it was run: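 VDR-bla cells were seeded, left 4 h, treated with compounds in DMSO for 16 h, incubated 2 h at RT with B/G FRET substrate, and read for fluorescence.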

[10] = molecular target: Peroxisome proliferator-activated receptor delta (Homo sapiens) (UniProt Q03181); experiment: qHTS assay to identify small molecule agonists of the peroxisome proliferator-activated receptor delta (PPARd) signaling pathway (AID 743212; calls by dose curve)
How it was run: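 A PPARd-bla HEK293H line with beta-lactamase under an Upstream Activator Sequence is treated with compounds at 37 C. Substrate loading for 2 h at room temperature precedes the fluorescence measurement.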

Measured: Potency

CCCCCCCCCCCCN(CCO)CCO
active: [1] 48.8 µM | [2] 54.7 µM

C[Si](C)(C)Cl
inactive: [1] | [3] | [4] | [2] | [5] | [6] | [7]

Nc1ncnc2c1ncn2[C@@H]1O[C@H](COP(=O)(O)O)[C@@H](O)[C@H]1O
inactive: [3] | [8]
active: [1] 11.9 µM | [6] 13.3 µM

COCC(=O)O[C@]1(CCN(C)CCCc2nc3ccccc3[nH]2)CCc2cc(F)ccc2[C@@H]1C(C)C
active: [1] 16.8 µM | [2] 11.9 µM | [6] 23.7 µM
inactive: [5]

CCC(C)(C)c1cc(O)c(C(C)(C)CC)cc1O
inactive: [1] | [3] | [6] | [9]

CO[C@H]1C=CO[C@@]2(C)Oc3c(C)c(O)c4c(O)c(cc(O)c4c3C2=O)NC(=O)/C(C)=C\C=C/[C@H](C)[C@H](O)[C@@H](C)[C@@H](O)[C@@H](C)[C@H](OC(C)=O)[C@@H]1C
inactive: [10] | [6] | [8] | [7]

Cc1occc1SSc1ccoc1C
inactive: [1] | [4] | [2] | [6] | [8]

C1CC(COCC2CO2)CCC1COCC1CO1 (stereo unspecified)
inactive: [1] | [4] | [2] | [6] | [9] | [7]

CCN1CCN(c2cc(-c3ccc(F)cc3)c3c(n2)CCCCCC3)CC1
inactive: [1] | [3] | [2] | [6] | [9] | [8] | [7]

CCc1ccc(O)c(C(C)(C)C)c1
inactive: [10] | [2] | [6]

CCCSS/C(CCO)=C(\C)N(C=O)Cc1cnc(C)nc1N
inactive: [1] | [2] | [6] | [9] | [7]

CC=O
active: [1] 40.7 µM | [2] 45.7 µM | [6] 64.5 µM | [7] 22.9 µM

C/C=C/C=N/NC(=O)c1ccncc1
inactive: [1] | [2] | [6] | [8]

CCOC(=O)C1=C(C)NC(C)=C(C(=O)OCC)C1c1ccccc1/C=C/C(=O)OC(C)(C)C
active: [1] 18.8 µM | [2] 23.7 µM | [5] 33.5 µM | [9] 29.8 µM
inactive: [7]

Oc1ccc(-c2ccc(O)cc2)cc1
inactive: [1] | [6] | [9] | [8] | [7]

O=C(O)CCn1c2c(c3ccccc31)C[C@H](NS(=O)(=O)c1ccc(F)cc1)CC2
inactive: [1] | [2] | [6] | [7]

CC1=C(/C=C/C(C)=C/C=C/C(C)=C/C(=O)Nc2ccc(O)cc2)C(C)(C)CCC1
active: [1] 12.6 µM and 7.5 µM | [2] 44.8 µM and 11.9 µM | [6] 56.4 µM and 26.6 µM | [7] 14.2 µM and 10.6 µM

S=C(SSSSSSC(=S)N1CCCCC1)N1CCCCC1
active: [1] 0.382 µM | [7] 0.271 µM
inactive: [5] | [8]

COC(=O)C1=C(C)NC(C)=C(C(=O)OCCCN2CCC(c3ccccc3)(c3ccccc3)CC2)C1c1cccc([N+](=O)[O-])c1 (stereo unspecified)
active: [1] 11.9 µM | [2] 11.9 µM | [6] 26.6 µM | [7] 26.6 µM

CC(COC(=O)c1ccccc1)OC(=O)c1ccccc1 (stereo unspecified)
inactive: [1] | [6] | [8]

CCCOc1sc(C(=O)N2CCC(c3cc(CN)ccc3F)CC2)c(C)c1Br
active: [1] 17.9 µM | [2] 25.2 µM | [6] 50.4 µM | [7] 35.7 µM

O=C1OC(OC(=O)c2cccnc2Nc2cccc(C(F)(F)F)c2)c2ccccc21 (stereo unspecified)
inactive: [1] | [2] | [6] | [7]

Nc1ccc2cc3ccc(N)cc3nc2c1
3.89 µM (active) and inactive: [2]
24.5 µM (active) and inactive: [7]
inactive: [1] | [6]

CCCCOC(=O)C(C)CC (stereo unspecified)
active: [1] 49 µM | [7] 24.5 µM
inactive: [2] | [8]

O=C1c2c(O)ccc([N+](=O)[O-])c2C(=O)c2c([N+](=O)[O-])ccc(O)c21
active: [1] 13.7 µM | [2] 54.4 µM | [6] 43.2 µM | [7] 10.9 µM

CCN=C1C=CC(=C(c2ccc(N(CC)CC)cc2)c2ccc(N(CC)CC)cc2)c2ccccc21
active: [1] 12.2 µM | [2] 6.88 µM | [6] 13.7 µM | [7] 4.87 µM

CSc1c(Cl)c(Cl)c(Cl)c(Cl)c1Cl
inactive: [1] | [5] | [6] | [9] | [8]

CN(C)CCCN1c2ccccc2CCc2ccccc21
inactive: [6] | [7]
active: [1] 24.5 µM and 26.6 µM
19.5 µM (active) and inactive: [2]

CC(=O)Nc1ccc(O)cc1
inactive: [1] | [2] | [6]

CN1[C@@H]2CC[C@H]1CC(OC(=O)C(CO)c1ccccc1)C2 (stereo partly specified)
inactive: [1] | [2] | [6]

C[C@@]12C(=O)OC(=O)[C@]1(C)C1CCC2O1
active: [1] 8.41 µM | [2] 11.9 µM | [6] 13.3 µM

Cc1c(-c2ccc(O)cc2)n(Cc2ccc(OCCN3CCCCCC3)cc2)c2ccc(O)cc12
active: [1] 26.6 µM | [2] 29.8 µM | [6] 29.8 µM

C=CC(=O)OCCOCC(CC)(COCCOC(=O)C=C)COCCOC(=O)C=C
active: [1] 36.1 µM | [2] 51 µM | [6] 51 µM | [7] 64.3 µM

Clc1ccccc1CN1CCc2sccc2C1
inactive: [1] | [2] | [6] | [7]

CCC1(c2cnc[nH]2)Cc2ccccc2C1
inactive: [1] | [2] | [6] | [8] | [7]

COC(=O)CC#N
inactive: [1] | [2] | [6]

COc1cc(C(=O)NS(=O)(=O)c2ccccc2C)ccc1Cc1cn(C)c2ccc(NC(=O)OC3CCCC3)cc12
inactive: [1] | [6] | [8] | [7]

O=C(Nc1ccc(Cl)c(Cl)c1)c1cc(Cl)cc(Cl)c1O
active: [1] 11 µM | [2] 3.89 µM | [6] 13.8 µM | [7] 1.95 µM

NCCCC(O)(P(=O)(O)O)P(=O)(O)O
inactive: [1] | [2] | [6] | [8] | [7]

O=C1NCN(c2ccccc2)C12CCN(CCCC(c1ccc(F)cc1)c1ccc(F)cc1)CC2
active: [1] 21.1 µM | [2] 26.6 µM | [6] 33.5 µM

N#CSCSc1nc2ccccc2s1
inactive: [2]
active: [1] 4.9 µM | [7] 12.3 µM

CNC(=S)NN
active: [1] 11 µM | [8] 17.4 µM
inactive: [2]

C[C@H]1O[C@@H](O[C@H]2[C@@H](O)C[C@H](O[C@H]3[C@@H](O)C[C@H](O[C@H]4CC[C@@]5(C)[C@H](CC[C@@H]6[C@@H]5C[C@@H](O)[C@]5(C)[C@@H](C7=CC(=O)OC7)CC[C@]65O)C4)O[C@@H]3C)O[C@@H]2C)C[C@H](O)[C@@H]1O
active: [1] 24.6 nM and 13.6 nM | [2] 24.6 nM and 12.2 nM | [7] 0.0174 µM
inactive: [5]

CC(C)(C)C1=CC(=O)C=C(C(C)(C)C)C1=O
inactive: [1] | [6] | [9] | [8] | [7]

Cc1cccc(C)c1NC(=O)CN1CCN(CCCC(c2ccc(F)cc2)c2ccc(F)cc2)CC1
active: [1] 21.1 µM | [2] 26.6 µM | [6] 29.8 µM | [7] 29.8 µM
inactive: [5]

CCCCCCCC/C=C\CCCCCCCC(=O)N(C)CC(=O)O
active: [1] 12.3 µM | [2] 38.9 µM | [6] 54.9 µM | [7] 49 µM

Oc1c(Br)cc(Br)c2cccnc12
inactive: [2] | [6]
active: [1] 3.35 µM | [7] 3.35 µM

CCCCCCCCCCCCCC[n+]1ccccc1
active: [1] 24.5 µM | [6] 54.9 µM | [8] 43.6 µM

C[C@]12CC[C@H]3C(=CCc4cc(O)ccc43)[C@@H]1CCC2=O
inactive: [3] | [2] | [5] | [6]

CC(C(O)c1ccccc1)N(C)CCOC(c1ccccc1)c1ccccc1 (stereo unspecified)
inactive: [3] | [5] | [8]
active: [2] 15 µM

C=CC(C)(CCC=C(C)C)OC(=O)/C=C/c1ccccc1 (stereo unspecified)
inactive: [4] | [2] | [5] | [6] | [8]

O=C(c1ccccc1)c1cc(Cl)ccc1O
inactive: [4] | [2] | [5] | [6] | [9] | [7]

Cc1c(C)n(Cc2ccccc2)c2ccc(C(=O)OCCN(C)C)cc12
inactive: [4] | [5] | [6] | [8]

C=C[C@](C)(O)CC[C@@H]1[C@@]2(C)CCCC(C)(C)[C@@H]2CC[C@@]1(C)O
active: [4] 49 µM | [7] 43.6 µM

CCCCN(CCCC)CCC(O)c1cc2c(Cl)cc(Cl)cc2c2cc(C(F)(F)F)ccc12 (stereo unspecified)
active: [2] 29.8 µM
inactive: [3] | [5] | [8] | [7]

Cc1c(C(=O)O)cccc1[N+](=O)[O-]
inactive: [4] | [2] | [5] | [6] | [8]

Reference: PubChem BioAssay (Tox21)
